# Laboratory results from paper PMC11062922 (Nature Chemical Biology, 2023).
# Key:
# Set-up in all cases: species or system human, MV4-11 + K-562 + COLO205 + SK-N-BE2 + OVCAR-8
# [1] = test system: DDR1; conditions: compound concentrations: 100 nM and 1000 nM (sheet 'Samples')
# [2] = test system: DDR2; conditions: compound concentrations: 100 nM and 1000 nM (sheet 'Samples')
# [3] = test system: FLT3; conditions: compound concentrations: 100 nM and 1000 nM (sheet 'Samples')
# [4] = test system: JAK1(JH2domain-pseudokinase); conditions: compound concentrations: 100 nM and 1000 nM (sheet 'Samples')
# [5] = test system: MAP3K4; conditions: compound concentrations: 100 nM and 1000 nM (sheet 'Samples')
# [6] = test system: MLK1; conditions: compound concentrations: 100 nM and 1000 nM (sheet 'Samples')
# [7] = test system: NEK6; conditions: compound concentrations: 100 nM and 1000 nM (sheet 'Samples')
# [8] = test system: PKAC-beta; conditions: compound concentrations: 100 nM and 1000 nM (sheet 'Samples')
# [9] = test system: RSK1(Kin.Dom.1-N-terminal); conditions: compound concentrations: 100 nM and 1000 nM (sheet 'Samples')
# [10] = test system: SYK; conditions: compound concentrations: 100 nM and 1000 nM (sheet 'Samples')
# [11] = test system: DAPK3; conditions: read-out: apparent Kd; compound concentrations: 100 nM and 1000 nM (sheet 'Samples'), CATDS: 6.6145961365307402E-3; n = 1
# [12] = test system: CDK1; conditions: read-out: apparent Kd; compound concentrations: 100 nM and 1000 nM (sheet 'Samples'), CATDS: 4.2052312432732299E-3; n = 1
# [13] = test system: FN3K; conditions: read-out: apparent Kd; compound concentrations: 100 nM and 1000 nM (sheet 'Samples'), CATDS: 4.2262124169733604E-3; n = 1
# [14] = test system: MAPK3; conditions: read-out: apparent Kd; compound concentrations: 100 nM and 1000 nM (sheet 'Samples'), CATDS: 4.9102061744830498E-3; n = 1
# [15] = test system: MAPK7; conditions: read-out: apparent Kd; compound concentrations: 100 nM and 1000 nM (sheet 'Samples'), CATDS: 3.9838262564481702E-3; n = 1
# [16] = test system: PKMYT1; conditions: read-out: apparent Kd; compound concentrations: 100 nM and 1000 nM (sheet 'Samples'), CATDS: 4.7786675943352697E-3; n = 1
# [17] = test system: SLC25A5; conditions: read-out: apparent Kd; compound concentrations: 100 nM and 1000 nM (sheet 'Samples'), CATDS: 3.4931763386449499E-3; n = 1
# [18] = test system: TAOK2; conditions: read-out: apparent Kd; compound concentrations: 100 nM and 1000 nM (sheet 'Samples'), CATDS: 4.3468745935786399E-3; n = 1
# [19] = test system: TESK1; conditions: read-out: apparent Kd; compound concentrations: 100 nM and 1000 nM (sheet 'Samples'), CATDS: 1.6628532352141699E-2; n = 1
# [20] = test system: TUBB6; conditions: read-out: apparent Kd; compound concentrations: 100 nM and 1000 nM (sheet 'Samples'), CATDS: 3.8955620012379099E-3; n = 1
# 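Wherever Kinobeads Data is given: kinobeads ε competition pulldown from cell lysate, compound preincubated 45 min at 4 °C, bound kinases quantified by LC–MS/MS relative to DMSO control.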
structure (smiles),measurement,setting,value
COc1cc(Nc2ncc3c(C)nc(-c4cc5ccccc5[nH]4)n3n2)cc(OC)c1OC [GW869516X],Kinobeads Data,[1],no target
same,Kinobeads Data,[2],no target
same,Kinobeads Data,[3],no target
same,Kinobeads Data,[4],no target
same,Kinobeads Data,[5],no target
same,Kinobeads Data,[6],no target
same,Kinobeads Data,[7],no target
same,Kinobeads Data,[8],no target
same,Kinobeads Data,[9],no target
same,Kinobeads Data,[10],no target
O=C1N=C(NCCc2ccc(Cl)cc2)S/C1=C\c1ccc2ncccc2c1 [RO4498479-000],potency estimated from few doses,[11],2.11 µM
Cn1ncc2c(N)ncnc21 [SKF-18267],potency estimated from few doses,[12],1.18 µM
same,potency estimated from few doses,[13],1.17 µM
same,potency estimated from few doses,[14],0.844 µM
same,potency estimated from few doses,[15],1.35 µM
same,potency estimated from few doses,[16],0.892 µM
same,potency estimated from few doses,[17],1.95 µM
same,potency estimated from few doses,[18],1.1 µM
same,potency estimated from few doses,[19],0.136 µM
same,potency estimated from few doses,[20],1.43 µM
